Hit rate of the full screen: of about 360,000 compounds, about 3,000 (0.83%) were called active. What follows is part of a selection rich in actives, with near analogues and random picks from the rest. Unmarked numbers belong to inactive results. Cut-off read from the data, not from the text of the source: active = inhibition above about 50%; inactive = the rest.

Sequence of DNA (cytosine-5)-methyltransferase 1 (Homo sapiens) (P26358 504-1616 limits assumed): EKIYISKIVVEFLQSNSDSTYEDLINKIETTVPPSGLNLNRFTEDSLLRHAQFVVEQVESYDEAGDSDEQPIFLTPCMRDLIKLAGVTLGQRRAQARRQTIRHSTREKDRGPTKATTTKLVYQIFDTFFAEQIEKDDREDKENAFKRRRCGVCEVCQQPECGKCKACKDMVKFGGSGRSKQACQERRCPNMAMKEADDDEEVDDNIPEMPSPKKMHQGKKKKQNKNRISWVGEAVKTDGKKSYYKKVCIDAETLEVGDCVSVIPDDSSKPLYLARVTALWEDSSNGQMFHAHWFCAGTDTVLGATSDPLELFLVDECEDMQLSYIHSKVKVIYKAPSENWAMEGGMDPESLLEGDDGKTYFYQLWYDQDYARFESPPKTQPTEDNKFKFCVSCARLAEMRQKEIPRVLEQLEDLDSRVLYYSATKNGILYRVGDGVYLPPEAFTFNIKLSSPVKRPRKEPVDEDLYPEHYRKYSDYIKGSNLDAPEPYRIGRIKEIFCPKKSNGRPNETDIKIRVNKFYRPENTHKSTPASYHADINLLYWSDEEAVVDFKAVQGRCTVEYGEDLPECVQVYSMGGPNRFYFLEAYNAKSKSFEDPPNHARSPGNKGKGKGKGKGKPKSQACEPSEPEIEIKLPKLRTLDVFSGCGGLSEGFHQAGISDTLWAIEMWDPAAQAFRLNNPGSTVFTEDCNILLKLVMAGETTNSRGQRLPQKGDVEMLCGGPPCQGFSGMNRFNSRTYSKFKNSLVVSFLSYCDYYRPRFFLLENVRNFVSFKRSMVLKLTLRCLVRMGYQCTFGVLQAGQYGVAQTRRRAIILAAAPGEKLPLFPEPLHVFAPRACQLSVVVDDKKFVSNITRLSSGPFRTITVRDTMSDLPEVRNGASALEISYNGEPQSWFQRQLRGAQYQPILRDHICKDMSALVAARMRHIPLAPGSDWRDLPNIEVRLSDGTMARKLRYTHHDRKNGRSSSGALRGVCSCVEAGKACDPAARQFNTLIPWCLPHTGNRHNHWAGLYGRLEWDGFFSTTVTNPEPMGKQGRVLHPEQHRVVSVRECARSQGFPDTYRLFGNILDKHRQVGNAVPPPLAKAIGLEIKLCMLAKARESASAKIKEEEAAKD

The experiment has as its target DNA (cytosine-5)-methyltransferase 1 (Homo sapiens) (UniProt P26358). The experiment in a line: human DNMT1 methyltransferase inhibitors, primary screen, biochemical, molecular beacon, fluorescence, HinP1I cleavage, uHTS (AID 588458). The note with it: at 10 µM, hits give high values.
In the case of `CC1CCCN(Cc2nc3c(c(=O)n(C)c(=O)n3C)n2CC(=O)c2ccccc2)C1` (stereo not given), the inhibition (reported as % activation of signal) was -2.35%.

With `CCOc1ccccc1/C=c1\sc2nc(-c3ccco3)nn2c1=O`, the inhibition (reported as % activation of signal) is 93.3% (active).

For the compound `Cc1ccc2oc(=O)c3cnn(CC(=O)N4CCN(c5ccccn5)CC4)c3c2c1`, the inhibition (reported as % activation of signal) was 2.52%.

Turning to `Cn1c(=O)c2[nH]c(NCC3CCCO3)nc2n(-c2ccccc2)c1=O` (stereo not given), the inhibition (reported as % activation of signal) is 3.06%.

As to `O=C(Nc1ccc(C(=O)NCc2ccccc2Cl)cc1)C1=CSCCO1`, the inhibition (reported as % activation of signal) is -10.3%.

Take `CS(=O)(=O)N(CC(=O)N1CCN(c2ccc(F)cc2)CC1)C1CCCCC1`: the inhibition (reported as % activation of signal) was 0.1%.

As for `COc1ccc(Cn2cccc(NC(=O)Nc3ccc(C#N)cc3)c2=O)cc1`, the inhibition (reported as % activation of signal) was 3.12%.

Regarding `CC1CN(C(=O)c2cccc(NS(=O)(=O)c3ccc(Br)cc3)c2)CC(C)O1` (stereo not given), the inhibition (reported as % activation of signal) is 6.97%.

In the case of `CN(CCOc1ccccc1)C(=O)c1cc(-c2ccco2)nc2ccccc12`, the inhibition (reported as % activation of signal) is 72.3% (active).

For the compound `CCN(CC)S(=O)(=O)c1ccc(NC(=O)c2cccnc2Cl)c(NC(=O)c2cccnc2Cl)c1`, the inhibition (reported as % activation of signal) was -0.07%.

As for `COc1ccc(C(CC(=O)Nc2ccc(C)cc2)NC(=O)C(F)(F)F)cc1` (stereo not given), the inhibition (reported as % activation of signal) was 1.22%.

Take `Cc1nn(C)cc1CNC(=O)Nc1ccc(Cl)cc1`: the inhibition (reported as % activation of signal) is -5.06%.

Turning to `CCN(CC)C(=O)CSc1nnc(-c2ccc(S(=O)(=O)NCc3ccccc3Cl)cc2)o1`, the inhibition (reported as % activation of signal) was 4.4%.

For the compound `COc1ccc2sc(-c3ccc(S(C)(=O)=O)cc3)c(-c3ccc(C(N)=O)cc3)c2c1`, the inhibition (reported as % activation of signal) is 86.5% (active).

Consider `CCOc1ccc(NC(=O)c2ccc(NC(=O)COC(=O)c3ccc(NC(=O)CC#N)cc3)cc2)cc1`, for which the inhibition (reported as % activation of signal) was 61.4% (active).

With `CN(C)/C=C(/C(=O)c1ccc(F)cc1)S(=O)(=O)c1ccc(F)cc1`, the inhibition (reported as % activation of signal) is 1.17%.

Take `COCCCC1CCN(C(=O)C2CCC(=O)N(C3CCCCCC3)C2)CC1` (stereo not given): the inhibition (reported as % activation of signal) is -2.02%.

With `CCCCn1nnnc1C(c1cccc(OC)c1OC)N1CCN(C/C=C/c2ccccc2)CC1` (stereo not given), the inhibition (reported as % activation of signal) is -2.12%.

With `CC(=O)Nc1ccc(SCC(=O)NC(=O)c2ccc(Cl)cc2)cc1`, the inhibition (reported as % activation of signal) is 69.8% (active).

In the case of `Cc1ccc(-n2c(SCC(=O)N3CCC(C(=O)O)CC3)nc3ccccc3c2=O)cc1C`, the inhibition (reported as % activation of signal) is -1.54%.

With `CC(=O)Nc1ccc(NC(=O)C2CCCN2S(=O)(=O)c2cccc(C(F)(F)F)c2)cc1` (stereo not given), the inhibition (reported as % activation of signal) was -0.75%.

As for `COCCNC(=O)CCCn1c(=O)c2ccccc2n(Cc2cccc([N+](=O)[O-])c2)c1=O`, the inhibition (reported as % activation of signal) is -1.32%.

For `Cc1cccc(NC(=S)N(CCN(C)C)C(C)c2ccco2)c1` (stereo not given), the inhibition (reported as % activation of signal) is -0.09%.

In the case of `CCCn1c(C)cc(/C=C(\C#N)C(=O)OCC(=O)Nc2cc(OC)c(OC)c(OC)c2)c1C`, the inhibition (reported as % activation of signal) was -3.49%.

As to `COc1cccc(-c2cc3nc(NCc4ccccc4OC)n(C)c(=O)c3s2)c1`, the inhibition (reported as % activation of signal) is -11.8%.

Consider `CCOC(=O)C1CCCN(C(=O)c2ccc(N(C)C)cc2)CC1` (stereo not given), for which the inhibition (reported as % activation of signal) is -7.05%.

Turning to `Cc1ccc(SCC(=O)NC(=O)NCc2ccco2)c(C)c1`, the inhibition (reported as % activation of signal) was 48.3%.

For `CCc1nnc(NS(=O)(=O)c2ccc(NC(=S)NC(=O)/C=C/c3cccs3)cc2)s1`, the inhibition (reported as % activation of signal) was 9.17%.

On to `CCN(CC)c1ccc(NC(=O)c2ccc(Cl)nc2)cc1`, for which the inhibition (reported as % activation of signal) was -2.12%.

Turning to `ON=C1/C(=N\O)CC2(C/C1=N/O)OCCO2`, the inhibition (reported as % activation of signal) was 12.4%.

`CCCNC(=O)c1cc(C2CCCN(C(=O)c3ccc4c(c3)CCO4)C2)on1` (stereo not given): the inhibition (reported as % activation of signal) was -0.91%.

`COc1ccc(CNC(=O)C(NS(=O)(=O)c2cccc3nsnc23)C(C)C)cc1` (stereo not given): the inhibition (reported as % activation of signal) was 2.57%.

In the case of `CCc1nc2c(OCCOc3ccc(F)cc3)cccn2c1N(C)C(=O)c1ccccc1F`, the inhibition (reported as % activation of signal) is -4.23%.

For `COc1ccc(-n2c(SCC(=O)Nc3sc4c(c3C#N)CCCC4)nnc2-c2ccc(O)cc2)cc1`, the inhibition (reported as % activation of signal) was 67.7% (active).

`COc1cc2c(cc1O)C(SC)=NC(C)(C)C2`: the inhibition (reported as % activation of signal) was 0.55%.

For `CCc1nc(SCC(=O)Nc2ccccc2OC)n[nH]1`, the inhibition (reported as % activation of signal) is 0.12%.

As to `Cc1cc(=O)oc(C)c1C(=O)NC1CC(C)(C)NC(C)(C)C1`, the inhibition (reported as % activation of signal) is 4.08%.

On to `CC1CCCCN1C(=O)CCS(=O)(=O)Cc1ccccc1` (stereo not given), for which the inhibition (reported as % activation of signal) was -2.02%.

For `CCOC1=C2[C@H]([C@H]3C(=O)N(c4ccccc4)C(=O)[C@H]3C1)[C@@H](c1ccccc1)N(S(=O)(=O)c1ccc(C)cc1)[C@H]2c1ccccc1`, the inhibition (reported as % activation of signal) was 0.54%.

As for `COc1cc(OC)cc(C(=O)NNC(=O)Cc2cccs2)c1`, the inhibition (reported as % activation of signal) was 7.66%.

With `O=C(COc1ccccc1)Nc1ccc(F)cc1`, the inhibition (reported as % activation of signal) was 2.46%.

On to `CCC(=O)Nc1ccc(-c2ccc(N3CCCCC3)nn2)cc1`, for which the inhibition (reported as % activation of signal) is -8.26%.

For `O=C(O)C(c1ccccc1)N1C(=O)/C(=C\c2ccc(-c3cccc(Cl)c3)o2)SC1=S` (stereo not given), the inhibition (reported as % activation of signal) was 79.8% (active).

Regarding `c1ccc2cc3[nH]c(CN4CCCCC4)nc3cc2c1`, the inhibition (reported as % activation of signal) was 83.2% (active).

Take `CC(C)(C)NC(=O)COC(=O)c1cc(Cl)ccc1[N+](=O)[O-]`: the inhibition (reported as % activation of signal) is 6.7%.

The values are drawn from PubChem BioAssay AID588458 (Sanford-Burnham Center for Chemical Genomics, 2011).
